The panel holds about 83,000 compounds, 20% with a hit somewhere; the sample as a whole holds those more often.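 96-well plates, one dose, 48 hours. Percent growth reported; active if below 10.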 Values without a mark were called inactive. Activity calls are given as the source filed them.
How the values were obtained:
Experiment in all cases: NCI-60 one-dose screen, 48 h (100 = growth as untreated, 0 = no growth, -100 = all killed)
Conditions in all cases: 10 µM unless noted
NCI-H23 lung = tested on: NCI-H23 lung
NCI-H226 lung = tested on: NCI-H226 lung
NCI-H322M lung = tested on: NCI-H322M lung
HOP-62 NSCLC = tested on: HOP-62 NSCLC
NCI-H460 lung = tested on: NCI-H460 lung
HOP-92 NSCLC = tested on: HOP-92 NSCLC
NCI-H522 lung = tested on: NCI-H522 lung
A549/ATCC NSCLC = tested on: A549/ATCC NSCLC
786-0 renal = tested on: 786-0 renal
COLO 205 colon = tested on: COLO 205 colon
DU-145 prostate = tested on: DU-145 prostate
K-562 leukemia = tested on: K-562 leukemia
MALME-3M melanoma = tested on: MALME-3M melanoma
MDA-MB-231 breast = tested on: MDA-MB-231 breast
RXF 393 renal = tested on: RXF 393 renal
SF-268 CNS = tested on: SF-268 CNS
SF-295 CNS = tested on: SF-295 CNS
SF-539 CNS = tested on: SF-539 CNS
UACC-257 melanoma = tested on: UACC-257 melanoma
M14 melanoma = tested on: M14 melanoma

Compound	growth (NCI-H23 lung)	growth (NCI-H226 lung)	growth (NCI-H322M lung)	growth (HOP-62 NSCLC)	growth (NCI-H460 lung)	growth (HOP-92 NSCLC)	growth (NCI-H522 lung)	growth (A549/ATCC NSCLC)	growth (786-0 renal)	growth (COLO 205 colon)	growth (DU-145 prostate)	growth (K-562 leukemia)	growth (MALME-3M melanoma)	growth (MDA-MB-231 breast)	growth (RXF 393 renal)	growth (SF-268 CNS)	growth (SF-295 CNS)	growth (SF-539 CNS)	growth (UACC-257 melanoma)	growth (M14 melanoma)
Cc1nn(-c2ccccc2)c(-n2ccnc2)c1/C=N/Nc1nc(-c2ccc(F)cc2)cs1	58.1%	50.3%	88.8%	98.8%	83.3%	42.9%	73.6%	65%	106%	70.8%	87.5%	38.8%	83.2%	79.6%	88.5%	76.9%	77.3%	87.6%	75.6%	79.7%
CN(C)CCS(=O)(=O)Nc1cc(-c2ccc3ncc(C#N)c(Nc4ccc(F)c(Cl)c4)c3c2)cnc1Cl	-28.5% (active)	-15.2% (active)	-54.5% (active)	0.0433% (active)	0.906% (active)	-17.9% (active)	-39.8% (active)	-30.5% (active)	-20.1% (active)	-80.8% (active)	-10.3% (active)	6.62% (active)	-50.5% (active)	-39.5% (active)	-56% (active)	-41% (active)	-19% (active)	-36.4% (active)	-17.3% (active)	-40.4% (active)
O=C(Cc1ccc2c(c1)OCCO2)Nc1nc2ccc(F)cc2s1	87.1%	104%	105%	93.4%	103%	109%	87.2%	102%	104%	124%	107%	76.3%	97.3%	115%	43%	119%	106%	101%	109%	100%
Cc1ccc(/C=C(\C#N)n2nc3cccc(F)c3n2)cc1	83.7%	92.9%	88.7%	93.9%	96.3%	55.7%	74.9%	97.7%	83.7%	122%	97.8%	80.5%	93%	98.3%	89.7%	93.4%	92.8%	92.6%	97.7%	98.2%
C=C1C(=O)O[C@H]2[C@H]1CC/C(COC(=O)NCCOCCOCC(=O)Nc1ccc(OC)c(C(N)=O)c1O)=C\CC[C@@]1(C)O[C@@H]21	78.5%	89.8%	96.9%	84%	95.8%	24.2%	-11% (active)	84.1%	62.1%	8% (active)	76.9%	25.6%	62.1%	52%	-9.54% (active)	81.9%	97.7%	37%	57.1%	60.4%
COc1ccc(-c2cc(-c3cc(OC)c(OC)c(OC)c3)nc(N3CCOCC3)c2C#N)cc1	23.4%	83.8%	93.6%	88.8%	73.8%	58.4%	59.9%	60%	61.3%	57.7%	93.5%	47.5%	126%	75.3%	52.9%	83.4%	69.5%	76.6%	74.2%	90.3%
Cc1nc2ccccc2c(/C=C/c2ccc(Cl)cc2)c1C(=O)/C=C/c1cccs1	67.8%	81.2%	87.4%	94.9%	66.7%	64.1%	57.4%	88.1%	87.4%	82%	79%	44.7%	107%	75.8%	83.7%	78.8%	82%	99.5%	79.9%	82%
CC(=O)Oc1ccccc1C(=O)N=C1[Se]CCCN1C(=O)c1ccccc1OC(C)=O	6.41% (active)	-19.1% (active)	-5.61% (active)	17.7%	5.16% (active)	-10.3% (active)	73.3%	77.9%	95.9%	114%	15.8%	32.1%	-27.1% (active)	-57.6% (active)	6.8% (active)	-14.1% (active)	17.5%	-42.5% (active)	57.4%	-10.4% (active)
O=C1NC(=O)C(c2ccccc2)(c2ccccc2)N1Cc1cn(-c2c3ccccc3nc3ccccc23)nn1	85.5%	99.5%	92.9%	87.5%	74.1%	67.3%	15.9%	78.2%	87.3%	107%	91.2%	39.2%	104%	73.1%	85.6%	89.3%	99%	98.5%	89.1%	96.2%
COc1ccc2cc(C(C)C(=O)Nc3ccc(-c4n[nH]c(=S)n4C4CCCCC4)cc3)ccc2c1 (stereo not given)	90.2%	95.3%	114%	84.3%	43.2%	43.4%	64.8%	41.2%	78.4%	75.5%	89.1%	63.9%	124%	75.9%	91.1%	65.5%	60.7%	83.8%	76.7%	63.2%
C=C1C(=O)O[C@H]2[C@H]1CC/C(COC(=O)CCSSCCC(=O)OC/C1=C/CC[C@@]3(C)O[C@H]3[C@H]3OC(=O)C(=C)[C@@H]3CC1)=C\CC[C@@]1(C)O[C@@H]21	26.4%	78.1%	94.6%	72.3%	64%	-57.7% (active)	-79.8% (active)	60.8%	-70.9% (active)	-72.5% (active)	10.7%	-1.59% (active)	-27.1% (active)	-83.7% (active)	-93.6% (active)	24.8%	72.9%	-63.4% (active)	-7.74% (active)	-10.1% (active)
COc1ccc2c(c1)nc(NNC(=O)c1cnccn1)c1cccn12	33.4%	39.3%	28.5%	28.6%	7.94% (active)	64.3%	9.5% (active)	24.6%	26.1%	7.24% (active)	31.1%	13.9%	46.3%	30.4%	48%	30.4%	13.6%	23.5%	25.7%	8.27% (active)
COC(=O)Nc1ccc(-c2nc(-c3cccc(OC)c3)c(-c3ccnc(Br)c3)[nH]2)cc1	67.7%	59.1%	62.2%	59.4%	61.2%	62.8%	57.9%	54.4%	37.4%	79.7%	81.4%	13.8%	66.7%	65.3%	-12.2% (active)	76%	9.58% (active)	51.6%	71.7%	42.5%
C#Cc1cccc(NC(=O)c2ccc(NC(=O)C=C)cc2)c1	99.1% [8.25 µM]	88.1% [8.25 µM]	84.4% [8.25 µM]	95.2% [8.25 µM]	94.5% [8.25 µM]	90% [8.25 µM]	45.4% [8.25 µM]	69.6% [8.25 µM]	56.5% [8.25 µM]	115% [8.25 µM]	58.9% [8.25 µM]	71% [8.25 µM]	85.2% [8.25 µM]	90% [8.25 µM]	58.7% [8.25 µM]	79.3% [8.25 µM]	102% [8.25 µM]	75.6% [8.25 µM]	69.9% [8.25 µM]	86.3% [8.25 µM]
COc1cccc(-c2nc(-c3ccc(NC(=O)OC(C)C)cc3)[nH]c2-c2ccnc(Br)c2)c1	15.7%	31.2%	35.4%	22.7%	16.7%	40.7%	26.8%	29%	0.518% (active)	25.7%	36%	6.01% (active)	21.8%	37.3%	-33.9% (active)	40.5%	-35.6% (active)	10.5%	45.3%	29.9%
